Experimental data reported in PubChem BioAssay (NCATS).
Records with an inconclusive call do not appear. A number with no mark means an inactive call. Calls of active or inactive are those of the source. Calls follow the shape of the dose curve; as a rule, active = well fitted inhibition curve with a large enough effect; inconclusive = small, poorly fitted or top-dose-only effect; inactive = flat fitted curve, though single readings scatter.

Test system: Zika virus NS2B-NS3 protease
Assay: Primary screen GU AMC qHTS for Zika virus inhibitors (AID 1347154);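 also: 0% = no-inhibitor control and -100% = no-enzyme control; nearly all actives have a fitted effect of over 70% in size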
Conditions: Zika NS2B-NS3 unlinked protease, AMC fluorogenic substrate; series mostly up to 54.1 µM; activity change, negative = inhibition: at the top concentration
How it was run: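 Unlinked Zika NS2B hydrophilic domain–NS3 protease complex at 25 nM in 10 mM Tris-HCl pH 8.0, 0.01% Tween 20, with an AMC peptide substrate. Fluorescence change (340/450 nm) over 15 min at room temperature, normalized to controls, fitted to 4-parameter Hill.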

First: COc1cc(OC)cc(OC)c1
Second: COc1ccc(OC)c(C(O)CNC(=O)CN)c1 (centres undefined)
The “activity change, negative = inhibition” value of the first is higher: 0.352% for the first, -4.66% for the second.

First: CC(=O)Oc1ccc2c(c1)CC[C@@H]1[C@@H]2CC[C@]2(C)[C@@H](O)CC[C@@H]12
Second: C=C1C[C@H]2[C@@H]3C=C(C)C4=CC(=O)CC[C@]4(C)[C@H]3CC[C@]2(C)[C@@]1(OC(C)=O)C(C)=O
The “activity change, negative = inhibition” value of the first is higher: -4.55% for the first, -5.75% for the second.

First: CC1=C(C(=O)O)N2C(=O)[C@@H](NC(=O)[C@H](N)c3ccc(O)cc3)[C@H]2SC1
Second: C[C@H]1[C@H](NC(=O)/C(=N/OC(C)(C)C(=O)O)c2csc(N)n2)C(=O)N1S(=O)(=O)O (stereo in doubt)
The “activity change, negative = inhibition” value of the first is lower: -7.8% for the first, 0.607% for the second.

First: CCCCCCC[N+](CC)(CC)CCCCc1ccc(Cl)cc1
Second: CCCCOc1ccc(OCCCN2CCOCC2)cc1
The “activity change, negative = inhibition” value of the first is higher: 3.97% for the first, -3.98% for the second.

First: CCCCC(=O)O[C@]1(C(=O)CO)CC[C@H]2[C@@H]3CCC4=CC(=O)CC[C@]4(C)[C@H]3[C@@H](O)C[C@@]21C
Second: C[C@]12CCC(=O)C=C1CC[C@H]1[C@@H]3CC[C@](O)(C(=O)CO)[C@@]3(C)C[C@H](O)[C@@]12F
The “activity change, negative = inhibition” value of the first is higher: -0.552% for the first, -4.51% for the second.

Compared with `COC(=O)[C@@H]1CC2=CC(=O)CC[C@]2(C)[C@@]23O[C@@H]2C[C@@]2(C)[C@@H](CC[C@@]24CCC(=O)O4)[C@H]13`, `C=C1C(=C/C=C2\CCC[C@]3(C)[C@@H]([C@H](C)/C=C/[C@@H](O)C4CC4)CC[C@@H]23)C[C@@H](O)C[C@@H]1O` is lower in “activity change, negative = inhibition” value: -4.56% for the first, -9.52% for the second.

Going from `CC[C@@H](CO)NCCN[C@@H](CC)CO` to `CCCC(=O)Nc1ccc(OCC(O)CNC(C)C)c(C(C)=O)c1` (centres undefined), the “activity change, negative = inhibition” value rises from -11.2% to -7.2%.

First: CC(=O)N(O)CCCCCNC(=O)CCC(=O)N(O)CCCCCNC(=O)CCC(=O)N(O)CCCCCN
Second: CC1(C)OC[C@@H](COC(=O)CCc2ccc(OC[C@@H](O)CNCCNC(=O)N3CCOCC3)cc2)O1
The “activity change, negative = inhibition” value of the first is lower: -7.29% for the first, 2.41% for the second.

First: Cc1ncc(CSSCc2cnc(C)c(O)c2CO)c(CO)c1O
Second: Cc1cc2c(cc1CC(=O)c1sccc1S(=O)(=O)Nc1onc(C)c1Cl)OCO2
The “activity change, negative = inhibition” value of the first is higher: -1.24% for the first, -11.6% for the second.

Compared with `Cc1c(C)n(Cc2ccccc2)c2ccc(C(=O)OCCN(C)C)cc12`, `Cc1c(C)n(CCN(C)C)c2ccc(C(=O)OCCN(C)C)cc12` is higher in “activity change, negative = inhibition” value: -14.8% for the first, -5.8% for the second.

Going from `CCN1CCCC1=O` to `CCN(CC)C(=O)N1CCN(C)CC1`, the “activity change, negative = inhibition” value rises from -2.42% to 0.673%.

Compared with `CN(C)CC/C=C1/c2ccccc2COc2ccc(CC(=O)O)cc21`, `COc1ccc(C2C(=O)c3ccccc3C2=O)cc1` is lower in “activity change, negative = inhibition” value: 3.93% for the first, -2.3% for the second.

Going from `CCN1CCN(c2cc3c(cc2F)c(=O)c(C(=O)O)cn3C2CC2)CC1` to `COc1cc2c(cc1OC)C(=O)C(CC1CCN(Cc3ccccc3)CC1)C2` (centres undefined), the “activity change, negative = inhibition” value rises from -17.2% to -14%.

Going from `CC1(C)O[C@@H]2[C@@H](CO[C@@]3(COS(N)(=O)=O)OC(C)(C)O[C@@H]23)O1` to `CCOC(=O)c1cccc(N)c1`, the “activity change, negative = inhibition” value falls from -3.95% to -8.25%.

First: CC(=O)c1ccc2c(c1)N(CCCN1CCC(CCO)CC1)c1ccccc1S2
Second: Cc1cccc(C)c1NC(=O)CN1CCN(CCCC(c2ccc(F)cc2)c2ccc(F)cc2)CC1
The “activity change, negative = inhibition” value of the first is higher: -5.68% for the first, -20.3% for the second.

Going from `O=C(OCC(O)CO)c1ccccc1Nc1ccnc2cc(Cl)ccc12` (centres undefined) to `Nc1ccc(C(=O)Nc2ccccc2N)cc1`, the “activity change, negative = inhibition” value falls from -3.56% to -5.85%.

In the case of `OC[C@@H](O)[C@@H](O[C@@H]1O[C@H](CO)[C@H](O)[C@H](O)[C@H]1O)[C@H](O)[C@@H](O)CO`, the “activity change, negative = inhibition” value is reported as -2.81%.

`Clc1ccc2c(c1)CCc1cccnc1C2=C1CCNCC1` was tested, and the Potency was “inactive”.
In the case of `Cc1cc(=O)n(-c2ccccc2)n1C`, the Potency is reported as “inactive”.
In the case of `CC[N+](CC)(CCNC(=O)C(=O)NCC[N+](CC)(CC)Cc1ccccc1Cl)Cc1ccccc1Cl`, the Potency is reported as “inactive”.
In the case of `C[C@@H]1CN(CCCn2c3ccccc3c3ccccc32)C[C@H](C)N1`, the Potency is reported as “inactive”.
For `O=S1(=O)c2cccc3cccc(c23)N1CCCN1CCN(c2ccc(F)cc2)CC1`, the Potency was “inactive”.

In the case of `N[C@@H](CCC(=O)N[C@@H](CS)C(=O)NCC(=O)O)C(=O)O`, the “activity change, negative = inhibition” value is reported as -0.207% [at 25.8 µM].
